IL1B cytotox = HUVEC cytotoxicity counter-screen, IL-1B stimulated | HUVEC cell count loss, Hoechst imaging | cell count reduction, % at 2 µM | AID 845 | hit rate 0.41% among 94,000;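 active means cell count reduction more than 3 SD above the screen-wide mean, cut at about 70% in these data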;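 further: normalized per plate to untreated control cells as the no-loss baseline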
IL1B NFkB pot = enhances IL-1B driven NFkB nuclear translocation. HUVEC IL-1B NFkB p65 nuclear translocation imaging. activation, % at 2 µM. hit rate 0.3% among 94,000;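 active means activation above 40%, about the mean plus 3 SD, also judged a hit on visual image review; inconclusive means activation above 40% but not a hit on visual review; inactive means activation not above 40% and no visual hit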;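 further: percent activation is computed from the nuclear over cytoplasmic p65 intensity ratio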
VCAM1 TNFa inh = reduces TNF alpha induced VCAM1 expression in HUVEC; HUVEC TNFa-induced VCAM-1 immunofluorescence, high-content imaging; inhibition, % at 2 µM; hit rate 0.48% among 95,000; AID 802;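 active means inhibition above the batch mean plus 3 SD, with images confirmed as a hit by eye, cut at about 37% in these data; inconclusive means inhibition above that limit but hit not confirmed in images; inactive means inhibition not above that limit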;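 further: 0% = TNF-stimulated DMSO wells and 100% = unstimulated control wells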
HUVEC tox TNFa = toxic to HUVEC cells under TNF alpha stimulation; HUVEC TNFalpha-stimulated, Hoechst cell count, imaging; cell count reduction, % at 2 µM; hit rate 0.17% among 93,000;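 active means cell count reduction exceeding the screen mean by over 5 SD, scaled to untreated wells per plate, cut at about 78% in these data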;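 further: cells counted after 24 h of TNF alpha exposure following the 1 h pretreatment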
NFkB transloc inh = blocks IL-1B driven NFkB nuclear translocation in HUVEC cells | hit rate 0.43% among 94,000 | AID 796 | HUVEC IL-1B NFkB p65 nuclear translocation imaging | inhibition, % at 2 µM;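 active means inhibition above about 30% together with a positive call from visual inspection of the well image, limit read from the data; inconclusive means inhibition above a set limit but visual check negative; inactive means inhibition not above a set limit, visual check negative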;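 further: nuclear over cytoplasmic p65 intensity ratio measured by imaging; 0% = IL-1B stimulated DMSO wells and 100% = unstimulated DMSO wells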
E-sel TNF inh = blocks E-selectin expression induced by TNF alpha | HUVEC TNFa-induced E-selectin immunofluorescence, high content | inhibition, % at 2 µM | hit rate 0.71% among 120,000 | AID 1246;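 active means inhibition above the batch mean plus 3 SD, and confirmed as a hit on visual image review, cut at about 43% in these data; inconclusive means passes the inhibition cutoff but fails visual image review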;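 further: 0% = TNF-stimulated DMSO wells and 100% = unstimulated control wells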
Starred values were filed as active, the others as inactive; ? = inconclusive; nt = no result given. This is a sample that favours compounds with a hit; in the whole collection about 1.7% have one here.

SMILES	IL1B cytotox	IL1B NFkB pot	VCAM1 TNFa inh	HUVEC tox TNFa	NFkB transloc inh	E-sel TNF inh
Cc1cn(C(=O)C(C)N2C(=O)c3ccccc3C2=O)c(C)n1 (stereo not drawn)	87.4*	6.3	-17.2	-12.2	-6.3	4.8
CC(=O)Nc1ccc(S(=O)(=O)n2cnc(C)c2)cc1	-4.1	-11.2	91.3*	97.9*	11.2	9.2
CC(C)CC(=O)O/N=C1\C(=O)N(Cc2ccc(Cl)cc2)c2ccc([N+](=O)[O-])cc21	91.9*	47.0*	10.0	-16.2	-47.0	29.2
COc1ccc(OCC(O)CNC(=O)/C=C/c2cccc([N+](=O)[O-])c2)cc1 (stereo not drawn)	nt	nt	nt	nt	nt	29.6
COc1ccc(C2CC(=O)C=C(NNS(=O)(=O)c3ccc(C)cc3)C2)cc1 (stereo not drawn)	nt	nt	nt	nt	nt	33.8
O=C(NC1CCCCC1)c1ccc(CNc2ccccc2)o1	85.6*	-33.9	-1.3	-18.7	33.9*	-3.0
O=S(=O)(NCC1CCCO1)c1ccc(S(=O)(=O)N(Cc2ccc(F)cc2)Cc2ccco2)cc1 (stereo not drawn)	nt	nt	nt	nt	nt	-4.1
O=S(=O)(NCc1ccccc1F)NCc1ccccc1F	nt	nt	nt	nt	nt	2.7
COc1cc(-c2nc(-c3ccc(NC(=O)c4ccc(Br)o4)cc3)no2)cc(OC)c1OC	10.2	8.0	4.1	-16.1	-8.0	-15.5
Cc1ccccc1-c1nc(CN2CCC(C(=O)NCCCN3CC(C)CC(C)C3)CC2)c(C)o1 (stereo not drawn)	3.6	-0.6	42.8*	-8.1	0.6	17.5
CN(C1CCCCC1)S(=O)(=O)c1ccc(-n2cnnn2)cc1	-20.9	49.6*	-7.4	-30.8	-49.6	-0.7
Cc1ccc(C)n1NC(=O)c1cccs1	-47.6	2.2	22.0	40.7	-2.3	99.9*
COc1ccc(OCC(=O)c2c(O)c3ccccc3oc2=O)cc1	93.8*	-12.9	12.6	-10.3	12.9	9.5
CN(CCOc1ccc(-c2ccn(S(=O)(=O)c3cccc4ccccc34)n2)cc1)c1ccccn1	-29.8	-7.3	4.0	-10.6	7.3	1.4
Cc1cc(-n2nnc3ccccc32)nc2ccccc12	-22.0	4.3	11.9	0.8	-4.3	12.7
CCOC(=O)c1sc2cc([N+](=O)[O-])cc(SCC(=O)OC)c2c1N	9.0	50.7*	5.8	-12.9	-50.7	18.3
Cc1ccc(CSc2nc3nc(C)cc(C)c3c(=O)[nH]2)cc1	nt	nt	nt	nt	nt	1.9
O=C1c2ccccc2NC(c2ccc(Cl)cc2Cl)N1O (stereo not drawn)	-40.7	-3.2	4.1	-27.9	3.2	-3.8
CCCCS(=O)(=O)Nc1ccc2ncn(C)c(=O)c2c1	72.2*	2.9	18.5	-28.6	-2.9	27.2
CCOCCCNC(=O)CCCOc1ccccc1	-28.3	-2.2	10.3	-16.6	2.2	-23.7
N#Cc1c(-c2ccc(Cl)cc2)ccnc1N1CCOCC1	nt	nt	nt	nt	nt	-1.8
C/C(=N/NC(=O)Cc1cccs1)c1ccco1	nt	nt	nt	nt	nt	-7.1
CCN(CCC(=O)Nc1cc([N+](=O)[O-])ccc1OC)Cc1ccccc1	nt	nt	nt	nt	nt	-3.4
COc1ccc(N(CC(=O)NC2CCCCC2)C(=O)CNC(=O)c2ccco2)cc1	nt	nt	nt	nt	nt	-31.3
Cc1ccc(OC(C)c2nnc(N)s2)cc1Cl (stereo not drawn)	92.1*	-97.3	-12.9	-16.5	97.3*	-5.5
SMILES	IL1B cytotox	IL1B NFkB pot	VCAM1 TNFa inh	HUVEC tox TNFa	NFkB transloc inh	E-sel TNF inh
CCOc1ccc(S(=O)(=O)Nc2ccc(F)cc2)c(C)c1C	-10.1	3.6	2.9	-10.7	-3.6	nt
CC(C)c1ccc2nc(N)sc2c1	nt	nt	nt	nt	nt	-23.8
COc1ccc(Br)cc1C(=O)O	nt	nt	nt	nt	nt	96.8*
COc1ccc(CNC(=O)c2ccc(CS(=O)(=O)Cc3ccccc3F)o2)cc1	nt	nt	nt	nt	nt	24.9
Cn1c(NCCN2CCCCC2)cc(=O)n(C)c1=O	nt	nt	nt	nt	nt	80.6*
CSc1nc2sc3c(c2c(=O)[nH]1)CCC3	nt	nt	nt	nt	nt	-7.0
COC(=O)C(NC(=O)c1ccccc1)(Nc1cc(C)cc(C)n1)C(F)(F)F (stereo not drawn)	-29.7	6.9	13.6	-9.2	-6.9	-24.4
CC(=O)CSc1nnc(Cc2ccc3c(c2)OCO3)o1	10.2	11.0	-14.8	2.3	-11.0	-36.3
CC1CCc2c(sc(NC(=O)C(=O)NCc3ccco3)c2C#N)C1 (stereo not drawn)	-63.6	42.1*	-1.6	-15.9	-42.1	-3.3

Screening data deposited in PubChem by Columbia University Molecular Screening Center.
